Data reported in PubChem BioAssay (Tox21).
Results filed as inconclusive are left out. A call without a number means that no potency is given here. More than one record can exist for a structure, and the calls need not agree. The source made the active and inactive calls. Unless noted, calls come from the whole dose curve; as a rule, active = well fitted curve in the direction sought with a large enough effect in the repeat runs; inconclusive = weak or mixed curves; inactive = no such curve, though single readings can be large; an effect the other way counts as inactive or inconclusive.

What was measured:
[1] = A CellTox Green Cytotoxicity Assay to monitor cytotoxicity in HepG2 cells - 8 hour (AID 1224890); note: nearly all actives have a fitted effect of over 45% in size
Procedure, shortened: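 Nonlytic assay: viable cells exclude the dye, so fluorescence scales with cell death. HepG2 at 600 cells/well, compounds added after 5 h, signal read across 40 h.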

[2] = qHTS assay to identify small molecule antagonists of the estrogen receptor alpha (ER-alpha) signaling pathway using the BG1 cell line in the presence of 0.1 nM 17-beta-estradiol - cell viability counter screen (AID 1259241); note: nearly all actives have a fitted effect of over 40% in size
Procedure, shortened: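 Live-cell protease activity (CellTiter-Fluor fluorescence, 30 min) was read in the same wells after VM7Luc4E2 cells had been exposed to compounds with 0.1 nM 17beta-estradiol for 22 hr at 37C.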

[3] = qHTS assay to identify small molecule antagonists of the androgen receptor (AR) signaling pathway using the MDA cell line in the presence of 0.5 nM R1881 - cell viability counter screen (AID 1259242); note: nearly all actives have a fitted effect of over 45% in size
Procedure, shortened: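 R1881 at 0.5 nM final stimulated MDA-kb2 cells during 16 hr compound treatment at 37C. Cytotoxicity read: CellTiter-Fluor fluorescence after 30 min.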

[4] = target: Estrogen receptor (Homo sapiens) (UniProt P03372); assay: qHTS assay to identify small molecule antagonists of the estrogen receptor alpha (ER-alpha) signaling pathway using the BG1 cell line in the presence of 0.1 nM 17-beta-estradiol (AID 1259244); note: nearly all actives have a fitted effect of over 50% in size
Procedure, shortened: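 VM7Luc4E2; 4xERE-luciferase; 0.1 nM E2 final; 22 h co-incubation, 37C; ONE-Glo luminescence after 30 min at room temperature.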

[5] = qHTS assay to identify small molecule HDAC inhibitors (AID 1259364); note: potency is the fitted concentration of half-maximal effect;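 note: wild-type HCT-116 cells with endogenous class I/II HDAC activity; nearly all actives have a fitted effect of over 45% in size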
Procedure, shortened: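 Relative class I and II HDAC activity is taken from the luminogenic signal in HCT-116 cells, with compound exposure 2 hr and reagent development 30 min at room temperature.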

[6] = qHTS assay to identify small molecule HDAC inhibitors - cell viability counter screen (AID 1259365); note: series mostly up to about 92 µM; nearly all actives have a fitted effect of over 50% in size
Procedure, shortened: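 HCT-116 (wild type), 1,500 cells/well, overnight 37C/5% CO2; compound in DMSO 2hr; CellTiter-Glo 30min RT; luminescence read.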

[7] = qHTS assay to identify small molecule agonists of the sonic hedgehog signaling (Shh) pathway - cell viability counter screen (AID 1259366); note: nearly all actives have a fitted effect of over 50% in size; note: potency is the fitted concentration of half-maximal effect
Procedure, shortened: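 CellTiter-Fluor fluorescence read-out, 1 hr at 37C, added after 23hr compound exposure. Cells: 3T3 Gli1-Luc, an NIH/3T3 clone with stably integrated Gli1-Luc reporter, plated 4hr before compound.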

[8] = qHTS assay to identify small molecule antagonists of the sonic hedgehog signaling (Shh) pathway - cell viability counter screen (AID 1259367); note: nearly all actives have a fitted effect of over 55% in size; note: potency is the fitted concentration of half-maximal effect
Procedure, shortened: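 After a 4 hr settling period, 3T3 Gli1-Luc cells were treated with DMSO-dissolved chemicals and conditioned medium, kept 24 hr at 37C in 5% CO2, and assayed for viability by CellTiter-Fluor fluorescence following 1 hr reagent incubation.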

[9] = qHTS assay to identify small molecule phospholipidosis (PLD) inducers (AID 1259344; active = well fitted curve in the direction sought with a large enough effect; an effect the other way counts as inactive or inconclusive)
Procedure, shortened: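 HepG2 cells grown on collagen I take up LipidTOX Red while exposed to compound for 24 h; after fixation they are imaged at 20x and pit metrics are extracted.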

[10] = target: Androgen receptor (Homo sapiens) (UniProt P10275); assay: qHTS assay to identify small molecule antagonists of the androgen receptor (AR) signaling pathway using the MDA cell line in the presence of 0.5 nM R1881 (AID 1259243); note: nearly all actives have a fitted effect of over 50% in size
Procedure, shortened: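 We exposed MDA-kb2 cells to compounds under 0.5 nM R1881 stimulation for 16 hr at 37C and quantified MMTV-driven luciferase by luminescence.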

Sequence of Androgen receptor (Homo sapiens) (P10275 whole entry, looked up): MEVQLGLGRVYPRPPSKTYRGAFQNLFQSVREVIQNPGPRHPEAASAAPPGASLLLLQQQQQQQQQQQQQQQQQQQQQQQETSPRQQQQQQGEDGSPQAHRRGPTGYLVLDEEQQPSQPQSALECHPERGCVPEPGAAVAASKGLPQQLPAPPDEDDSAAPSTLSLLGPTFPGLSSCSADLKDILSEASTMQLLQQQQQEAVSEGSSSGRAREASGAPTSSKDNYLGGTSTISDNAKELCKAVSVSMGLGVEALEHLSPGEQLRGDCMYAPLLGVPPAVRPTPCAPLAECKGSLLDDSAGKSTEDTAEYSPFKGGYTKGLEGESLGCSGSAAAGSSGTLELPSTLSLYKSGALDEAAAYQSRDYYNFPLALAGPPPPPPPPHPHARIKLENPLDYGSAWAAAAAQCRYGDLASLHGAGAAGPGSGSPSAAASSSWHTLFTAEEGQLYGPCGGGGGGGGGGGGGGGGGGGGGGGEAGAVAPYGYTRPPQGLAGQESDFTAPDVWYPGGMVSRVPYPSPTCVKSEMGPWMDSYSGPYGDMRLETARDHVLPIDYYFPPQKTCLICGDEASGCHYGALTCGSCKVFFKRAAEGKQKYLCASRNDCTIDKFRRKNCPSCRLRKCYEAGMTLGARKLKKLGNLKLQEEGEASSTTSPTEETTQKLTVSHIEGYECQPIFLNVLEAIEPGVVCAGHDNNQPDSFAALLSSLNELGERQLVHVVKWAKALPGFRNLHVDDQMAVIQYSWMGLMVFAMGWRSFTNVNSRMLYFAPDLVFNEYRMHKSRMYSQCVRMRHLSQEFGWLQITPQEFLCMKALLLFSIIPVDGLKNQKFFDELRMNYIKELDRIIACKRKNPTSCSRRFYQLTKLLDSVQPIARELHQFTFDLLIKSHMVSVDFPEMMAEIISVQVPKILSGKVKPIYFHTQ
Sequence of Estrogen receptor (Homo sapiens) (P03372 whole entry, looked up): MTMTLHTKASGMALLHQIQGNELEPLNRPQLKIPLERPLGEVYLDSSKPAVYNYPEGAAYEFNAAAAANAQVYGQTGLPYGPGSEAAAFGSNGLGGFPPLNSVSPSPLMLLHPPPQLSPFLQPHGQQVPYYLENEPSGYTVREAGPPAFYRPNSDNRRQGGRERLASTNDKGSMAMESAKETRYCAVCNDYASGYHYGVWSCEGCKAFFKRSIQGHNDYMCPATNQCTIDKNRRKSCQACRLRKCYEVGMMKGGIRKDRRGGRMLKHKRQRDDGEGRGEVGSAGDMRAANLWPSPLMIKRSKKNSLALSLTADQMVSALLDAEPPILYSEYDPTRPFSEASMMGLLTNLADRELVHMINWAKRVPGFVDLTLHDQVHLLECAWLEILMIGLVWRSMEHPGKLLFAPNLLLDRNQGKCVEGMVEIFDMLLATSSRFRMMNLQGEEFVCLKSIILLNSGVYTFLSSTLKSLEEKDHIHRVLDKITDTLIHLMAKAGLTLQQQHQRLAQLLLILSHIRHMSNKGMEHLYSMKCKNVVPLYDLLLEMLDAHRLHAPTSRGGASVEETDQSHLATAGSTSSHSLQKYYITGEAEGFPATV

| SMILES | outcome [1] | Potency [2] | Potency [3] | Potency [4] | Potency [5] | outcome [6] | Potency [7] | Potency [8] | outcome [9] | Potency [10] |
| --- | --- | --- | --- | --- | --- | --- | --- | --- | --- | --- |
| CCCCCCCCCCCC(=O)OC | inactive | inactive | inactive | inactive | inactive | inactive | inactive | inactive |  |  |
| COC(=O)CCCC(=O)OC | inactive | inactive | inactive |  | inactive |  | inactive | inactive |  |  |
| c1ccc(Oc2ccccc2)cc1 | inactive | inactive | inactive |  | inactive | inactive | inactive | inactive |  |  |
| NCCNCCN | inactive | inactive | inactive |  | inactive |  | inactive | inactive | inactive |  |
| NCCCCCCN | inactive | inactive | inactive |  | inactive | inactive | inactive | inactive |  |  |
| COc1ccc(C)cc1N | inactive | inactive |  | inactive | inactive | inactive | inactive | inactive |  | inactive |
| O=C(O)CCCCCCCCC(=O)O | inactive | inactive | inactive |  | inactive | inactive | inactive | inactive |  |  |
| O=C(O)Cn1c(=O)n(Cc2ccc(Br)cc2F)c(=O)c2ccc(Cl)cc21 | inactive | inactive |  | inactive | inactive | inactive | 27.3 µM (active) | 21.7 µM (active) |  | inactive |
| O=C1c2ccccc2CCc2ccccc21 | inactive | inactive | inactive |  | 27.9 µM (active) | inactive | inactive | inactive |  |  |
| Cc1ccc2ncccc2c1 | inactive | inactive | inactive | inactive | inactive |  | inactive | inactive |  |  |
| CC(C)CCCCCCCOC(=O)CCCCC(=O)OCCCCCCCC(C)C | inactive | inactive | inactive |  | inactive |  | inactive | inactive |  |  |
| CN1C(=O)CC[C@H]1c1cccnc1 | inactive | inactive | inactive |  | inactive | inactive | inactive | inactive | inactive |  |
| CC(=O)OCc1ccco1 | inactive | inactive | inactive | inactive | inactive |  | inactive | 68.2 µM (active) and inactive |  |  |
| C=CCCCCCCCCC(=O)O | inactive | inactive | inactive |  | inactive | inactive | inactive | inactive | inactive |  |
| C=CC(=O)OCCC(=O)O | inactive | inactive | inactive | inactive | inactive | inactive | inactive | inactive |  |  |
| O=[N+]([O-])c1ccc2nc[nH]c2c1 | inactive | inactive | inactive | inactive | inactive |  | inactive | inactive |  |  |
| CC(=O)CCC=C(C)C | inactive | inactive | inactive | inactive | inactive |  | inactive | inactive |  |  |
| CCCCCCCCCCCCCCCC(=O)OC(C)C | inactive | inactive | inactive |  | inactive |  | inactive | inactive | inactive |  |
| CC(C)(C)c1cc(Cc2cc(C(C)(C)C)c(O)c(C(C)(C)C)c2)cc(C(C)(C)C)c1O | inactive | inactive | inactive | inactive | inactive | inactive | inactive | inactive |  |  |
| CN(C)CCOC(=O)COc1ccc(Cl)cc1 | inactive | inactive | inactive |  | inactive | inactive | inactive | inactive | inactive |  |
| CCc1ccccc1CC | inactive | inactive | inactive | inactive | inactive |  | inactive | inactive |  |  |
| Clc1ccccn1 | inactive | inactive | inactive |  | inactive |  | inactive | inactive |  |  |
| CC(=O)OCCOC(C)=O | inactive | inactive | inactive | inactive | inactive | inactive | inactive | inactive |  |  |
| COCCOC(=O)c1ccccc1C(=O)OCCOC | inactive | inactive | inactive |  | inactive | inactive | inactive | inactive |  |  |
| c1ccc2c(c1)Cc1ccccc1-2 | inactive | inactive |  | inactive | inactive | inactive | inactive | inactive |  |  |
| CCCCC(C=O)CC (configuration not stated) | inactive | inactive |  | inactive | inactive | inactive | inactive | inactive |  |  |
| N[C@H](Cc1c[nH]c2ccccc12)C(=O)O | inactive | inactive |  |  | inactive | inactive | inactive | inactive | inactive |  |
| NCCN1CCNCC1 | inactive | inactive |  | inactive | inactive | inactive | inactive | inactive |  |  |
| O=C(O)/C=C/C(=O)O | inactive |  |  |  | inactive | inactive | inactive | inactive |  |  |
